33 compounds from PubChem BioAssay can be followed below.

What is called inhibition is the relative decrease from the control value, in per cent.

Experiment [1] concerns the target PEG-3 (UniProt Q6IN02). In words: Peg3 promoter luciferase inhibitors, potency, dose response, cell-based, HeLa, CREF/GAPDH counter-screen panel (AID 624167). The following applies: HeLa PEG-Prom luciferase reporter, overnight, CREF/GAPDH counter-screens; run 1, dose range 1, at 100 µM (top of the series).
For experiment [2], the target named is PEG-3 (UniProt Q6IN02). The experiment is described as above. The following applies: HeLa PEG-Prom luciferase reporter, overnight, CREF/GAPDH counter-screens; run 2, dose range 1, at 100 µM (top of the series).
The nature of experiment [3]: inhibitors of PAF-induced NFkB signaling in CF airway cells, dose response, cell-based, uHTS hits, panel, cytotoxicity readout (AID 624344). As to conditions: CF bronchial epithelial cells, PAF-induced NFkB reporter inhibition, with PAF, run 1; at 79 µM (top of the series); in the data active means activity above about 50%; inactive means the rest.
Test in experiment [4]: as above
As to conditions: CF bronchial epithelial cells, PAF-induced NFkB reporter inhibition, with PAF, run 2; at 79 µM (top of the series).

For experiment [5], the system named is Rat fibroblasts (CREF). In words: Peg3 promoter luciferase inhibitors, potency, dose response, cell-based, HeLa, CREF/GAPDH counter-screen panel (AID 624167). The following applies: CREF/GAPDH counter-screens; run 1, dose range 1, at 100 µM (top of the series). A general note: The purpose of a counterscreen is to sort out artefacts and off-target activity.
Experiment [6] concerns Rat fibroblasts (CREF). The experiment is described as above. As to conditions: CREF/GAPDH counter-screens; run 2, dose range 1, at 100 µM (top of the series).
Experiment [7] deals with Tumor necrosis factor receptor superfamily member 10B (Homo sapiens) (UniProt O14763). In words: caspase-8 TRAIL sensitization, hit retest, confirmation, cell-based, NB7+caspase-8, with/without TRAIL, luminescence panel (AID 651596). As to conditions: NB7 neuroblastoma + caspase-8, TRAIL sensitization, luminescence viability, with TRAIL, mean of runs, at 10 µM, stronger effect = higher value.

Test in experiment [8]: as above
As to conditions: NB7 neuroblastoma + caspase-8, without TRAIL, luminescence viability, without TRAIL, mean of runs, at 10 µM.

Sequence of Tumor necrosis factor receptor superfamily member 10B (Homo sapiens) (O14763 whole entry, looked up): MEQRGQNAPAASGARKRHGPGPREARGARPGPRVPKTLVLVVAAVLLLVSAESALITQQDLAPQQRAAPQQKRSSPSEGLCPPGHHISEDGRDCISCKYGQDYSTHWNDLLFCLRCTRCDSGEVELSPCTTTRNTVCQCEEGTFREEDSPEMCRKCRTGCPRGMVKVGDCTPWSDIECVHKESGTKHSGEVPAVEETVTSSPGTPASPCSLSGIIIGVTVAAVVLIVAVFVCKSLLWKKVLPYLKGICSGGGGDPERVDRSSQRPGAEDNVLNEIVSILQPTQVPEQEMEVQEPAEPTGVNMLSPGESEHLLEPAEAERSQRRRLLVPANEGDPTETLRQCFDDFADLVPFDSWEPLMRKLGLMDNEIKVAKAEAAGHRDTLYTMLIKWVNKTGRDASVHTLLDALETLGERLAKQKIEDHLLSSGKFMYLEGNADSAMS
Sequence of PEG-3 (Q6IN02 whole entry, looked up): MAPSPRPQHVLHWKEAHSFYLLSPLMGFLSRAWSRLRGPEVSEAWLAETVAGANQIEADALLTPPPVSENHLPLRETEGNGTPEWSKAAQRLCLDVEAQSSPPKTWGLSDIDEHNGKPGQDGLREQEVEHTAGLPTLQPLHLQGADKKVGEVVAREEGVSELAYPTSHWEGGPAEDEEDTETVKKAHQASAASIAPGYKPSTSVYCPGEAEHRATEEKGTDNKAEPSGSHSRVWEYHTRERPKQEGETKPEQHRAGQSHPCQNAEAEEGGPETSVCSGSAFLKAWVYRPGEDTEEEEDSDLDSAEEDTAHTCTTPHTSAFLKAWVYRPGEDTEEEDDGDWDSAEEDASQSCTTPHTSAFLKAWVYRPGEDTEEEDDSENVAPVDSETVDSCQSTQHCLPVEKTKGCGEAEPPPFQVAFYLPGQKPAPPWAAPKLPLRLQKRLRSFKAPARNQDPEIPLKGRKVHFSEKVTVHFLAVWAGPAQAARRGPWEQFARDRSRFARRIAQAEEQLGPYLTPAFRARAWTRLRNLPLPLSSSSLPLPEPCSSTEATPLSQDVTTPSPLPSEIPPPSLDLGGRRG

As to `CNCC(O)c1cc(OCc2ccccc2)c(OCc2ccccc2)cc1F` (stereo not given), the inhibition in the experiment with PEG-3 [1] and in the experiment with PEG-3 [2] was 102% throughout.

With `CCCCn1nnnc1C(CCc1ccccc1)N1CCC(n2c(=O)[nH]c3ccccc32)CC1` (stereo not given), the figures for the inhibition in experiment [3] and in experiment [4] were 89.5% and 93%, respectively.

For the compound `CCOC(=O)c1c(-n2c(C)cc(C=C3C(=O)NC(=S)NC3=O)c2C)sc2c1CCCC2`, the inhibition in the experiment with PEG-3 [1] was found to be 96.7%; in the experiment with PEG-3 [2], 101%; in the experiment with Rat fibroblasts (CREF) [5], 95.9%; with Rat fibroblasts (CREF) [6], 97.3%.

With `CCC(c1nnnn1-c1ccc2c(c1)OCCO2)N1CCC(n2c(=O)[nH]c3ccccc32)CC1` (stereo not given), the inhibition was found to be 101% with PEG-3 [1], 102% in the experiment with PEG-3 [2], 76.5% in the experiment with Rat fibroblasts (CREF) [5] and 63.2% in the experiment on Rat fibroblasts (CREF) [6].

As to `COc1cccc(C2CC3C(=O)C=CC2N3Cc2ccccc2)c1` (stereo not given), the results for the inhibition in the experiment with PEG-3 [1] and with PEG-3 [2] were 101% and 100%, respectively.

In the case of `CC(=O)OC(C)(C)/C=C/C(=O)C(C)(O)C1[C@H](O)C[C@@]2(C)C3CC=C4C(CC[C@@H](O)C4(C)C)[C@]3(CO)C(=O)C[C@]12C` (stereo not given in full), the inhibition with PEG-3 [1] worked out at 102%; with PEG-3 [2], 101%. In addition, the activity in experiment [7] was 43.7%; in experiment [8] it was 71.7%.

For `C[C@@H]1C[C@@H]([C@H](O)CC2CC(=O)NC(=O)C2)C(=O)[C@@H](C)C1`, the inhibition with PEG-3 [1] was determined as 98%; with PEG-3 [2], 101%; with Rat fibroblasts (CREF) [5] it was 62.3%; with Rat fibroblasts (CREF) [6] it was 58.2%; in experiment [3], 106%; in experiment [4], 116%.

For `C[C@@H]1O[C@@H](O[C@@H]2C=C3CCC4C(CC[C@]5(C)[C@@H](c6ccc(=O)oc6)CC[C@]45O)[C@@]3(C)CC2)[C@H](O)[C@H](O)[C@H]1O` (stereo not given in full), the inhibition stood at 99.3% in the experiment with PEG-3 [1] and 98.5% with PEG-3 [2]. The activity in experiment [7] worked out at 82.2%; in experiment [8] it was 91.8%.

With `O=C1NC(=O)N(Cc2ccc(F)cc2)C(=O)/C1=C\C=C\c1ccco1`, the inhibition in the experiment with PEG-3 [1] came out at 98.2%; in the experiment with PEG-3 [2], 99.4%.

In the case of `CC1=CC(O)C(O)C2(C)C1CC1OC(=O)C(O)C3C(C)C(O)C4(O)OCC13C42` (stereo not given), the inhibition was 95.8% in the experiment with PEG-3 [1] and 93.3% with PEG-3 [2].

`O=C1NC(=S)NC(=O)C1=Cc1cccn1-c1ccc(O)cc1`: the values for the inhibition with PEG-3 [1] and with PEG-3 [2] were 100% and 101%, respectively.

For the compound `C=Cc1cc(OC)c2c(c1)c(=O)oc1c2cc(OC)c2c(O)ccc(C3OC(C)C(O)C(C)(O)C3O)c21` (stereo not given), the inhibition with PEG-3 [1] was 101%; with PEG-3 [2], 102%; with Rat fibroblasts (CREF) [5], 25.3%; in the experiment with Rat fibroblasts (CREF) [6] it was 31.8%.

Regarding `c1ccc(-c2cc(-c3ccccc3)[n+](-c3ccccc3)c(-c3ccccc3)c2)cc1`, the figures for the inhibition with PEG-3 [1] and with PEG-3 [2] were 98.2% and 99.1%, respectively.

Take `CCN(CCCl)c1cc(CN(C)C)cc(NC(=O)c2ccc(C(=O)Nc3cc(CN(C)C)cc(N(CC)CCCl)c3)cc2)c1`: the inhibition with PEG-3 [1] amounted to 100%; in the experiment with PEG-3 [2], 101%; with Rat fibroblasts (CREF) [5] it was 99.6%; in the experiment on Rat fibroblasts (CREF) [6], 97.7%.

Regarding `O=C1NC2C(=CC(O)C(O)C2O)c2cc3c(c(O)c21)OCO3` (stereo not given), the inhibition with PEG-3 [1] turned out to be 99.4%; with PEG-3 [2], 94.9%.

`N#Cc1c(Br)n(C2OC(CO)C(O)C2O)c2ncnc(N)c12` (stereo not given): the inhibition came out at 106% in experiment [3] and 107% in experiment [4].

`CCN(CC)C(=O)c1ccc(NC(=O)Nc2ccccc2F)cc1`: the inhibition with PEG-3 [1] came out at 82.1%; with PEG-3 [2] it was 93.2%. In addition, the activity in experiment [7] is 69.6%; in experiment [8], 63.9%.

`COc1cc2c(c(OC)c1O)-c1ccc(OC)c(=O)cc1C(NC(=O)C(F)(F)F)CC2` (stereo not given): the inhibition in experiment [3] is -39.2%; in experiment [4] it was 24.5%.

`CC(=O)OC1(C)CC(C)C(=O)C(C(O)CC2CC(=O)NC(=O)C2)C1` (stereo not given): the inhibition was 96.1% with PEG-3 [1]; 94.4% with PEG-3 [2]; 61.8% in the experiment on Rat fibroblasts (CREF) [5]; 56.4% with Rat fibroblasts (CREF) [6]; 117% in experiment [3]; 108% in experiment [4].

As for `COC(COC(N)=O)C1=C(N2CC2)C(=O)C(C)=C(N2CC2)C1=O` (stereo not given), the inhibition with PEG-3 [1] was found to be 102%; with PEG-3 [2], 101%; with Rat fibroblasts (CREF) [5] it was 100%; with Rat fibroblasts (CREF) [6], 98.7%.

With `Cc1c(C(=O)c2cccc3ccccc23)c2cccc3c2n1[C@H](CN1CCOCC1)CO3`, the inhibition in experiment [3] is 104%; in experiment [4] it was 112%.

Consider `Cc1ccc(S(=O)(=O)c2nc(-c3ccccc3Cl)oc2N(C)C2CCN(C)CC2)cc1`, for which the inhibition with PEG-3 [1] is 99.3%; in the experiment with PEG-3 [2] it was 101%.

For the compound `Cc1ccc(C)c(NP(=O)(Oc2ccccc2)Oc2ccccc2)c1`, the inhibition worked out at 88.2% in the experiment with PEG-3 [1] and 96.7% with PEG-3 [2].

As to `COc1ccc(-n2nnnc2C(C2CC2)N2CCC(n3c(=O)[nH]c4ccccc43)CC2)cc1` (stereo not given), the inhibition with PEG-3 [1] is 93.8%; in the experiment with PEG-3 [2], 95.7%.

Consider `O=Cc1cn(Cc2cccc(F)c2)c2ccccc12`, for which the inhibition was 50.1% with PEG-3 [1] and 75.9% with PEG-3 [2].

For `CC1=CC2/C=C(\C)CCC(O)C(O)/C=C/C(=O)C23C(=O)NC(CC(C)C)C3C1C` (stereo not given), the inhibition with PEG-3 [1] was found to be 102%; with PEG-3 [2], 101%; in the experiment with Rat fibroblasts (CREF) [5] it was 100%; in the experiment on Rat fibroblasts (CREF) [6], 100%. The activity in experiment [7] worked out at 95.3%; in experiment [8], 97.8%.

On to `COc1cc2nc(CN3CC=C(c4ccccc4)CC3)[nH]c(=O)c2cc1OC`, for which the inhibition with PEG-3 [1] came out at 93.8%; in the experiment with PEG-3 [2] it was 45.3%; in the experiment with Rat fibroblasts (CREF) [5] it was 38.6%; in the experiment on Rat fibroblasts (CREF) [6] it was 26.4%.

As for `COc1ccc(CNCCc2c(C)[nH]c3ccc(OC(F)(F)F)cc23)c(OC)c1`, the inhibition with PEG-3 [1] was 102%; with PEG-3 [2] it was 101%.

Consider `O=Cc1cn(Cc2ccc(Br)cc2)c2ccccc12`, for which the inhibition with PEG-3 [1] stood at 41.6%; in the experiment with PEG-3 [2], 72.9%.

On to `CCC1(OC(=O)CN)C(=O)OCc2c1cc1n(c2=O)Cc2cc3ccccc3nc2-1` (stereo not given), for which the inhibition with PEG-3 [1] is 100%; with PEG-3 [2], 96.5%; with Rat fibroblasts (CREF) [5] it was 65.4%; in the experiment on Rat fibroblasts (CREF) [6], 72%.

In the case of `Cc1ccccc1CN1Cc2cnnn2-c2ccccc2C1C#N` (stereo not given), the inhibition with PEG-3 [1] came to 99.2%; with PEG-3 [2], 98.3%. Further, the activity turned out to be 37.7% in experiment [7] and 78.2% in experiment [8].

`CC1CCOC(=O)C=CC=CC(=O)OC2CC3OC4C5OC5(C)C(O)CC4(COC(=O)C1O)C2(C)C31CO1` (stereo not given): the activity in experiment [7] was 93.7%; in experiment [8] it was 97.2%.

On to `O=c1[nH]c2ccccc2n1C1CCN(C(c2cc3ccccc3o2)c2nnnn2Cc2ccccc2)CC1` (stereo not given), for which the activity came out at 73.2% in experiment [7] and 75.7% in experiment [8].
